Results reported in PubChem BioAssay (NCATS).

Legend:
[1] = qHTS profiling of the MIPE4 collection as inhibitors of Plasmodium falciparum (3D7) proliferation (AID 743344);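 note: scaled between DMSO vehicle wells and 0.29 µM artemisinin as full inhibition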; conditions: P. falciparum 3D7 in erythrocytes, SYBR Green DNA fluorescence, 72 h; at 28.5 µM
Summary of the method: (§1)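 Parasite DNA was quantified by SYBR Green I fluorescence (ex 485, em 535 nm) after overnight lysis in saponin/Triton buffer at room temperature. Cultures at 0.3% parasitemia and 2.5% hematocrit were first exposed to compound for 72 h at 37 C; signals were normalised to artemisinin (0.29 uM) and vehicle wells.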

[2] = qHTS profiling of the MIPE4 collection as inhibitors of Plasmodium falciparum (DD2) proliferation (AID 743345); conditions: P. falciparum Dd2 in erythrocytes, SYBR Green DNA, 72 h; at 28.5 µM unless noted
Summary of the method: as §1

[3] = qHTS profiling of the MIPE4 collection as inhibitors of Plasmodium falciparum (DD2) proliferation (Rep 2) (AID 743346); conditions: P. falciparum Dd2 in erythrocytes, SYBR Green DNA, 72 h; at 28.5 µM
Summary of the method: as §1

[4] = qHTS profiling of the MIPE4 collection as inhibitors of Plasmodium falciparum (HB3) proliferation (AID 743347);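 note: plate controls were DMSO vehicle wells for no effect and artemisinin wells for full effect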; conditions: P. falciparum HB3 in erythrocytes, SYBR Green DNA, 72 h; at 28.5 µM
Summary of the method: as §1

SMILES | parasite growth, % of DMSO control [1] [%] | parasite growth remaining, % of DMSO control (lower = more inhibition) [2] [%] | parasite growth, % of control (lower = inhibition) [3] [%] | growth, % of control [4] [%]
CCCN1CCO[C@@H]2c3cc(O)ccc3OC[C@@H]21 | 98.1 | 99.7 | 91 | 77.3
C=C1C[C@H]2[C@H]3CCC(=O)[C@@]3(C)CC[C@@H]2[C@@]2(C)C=CC(=O)C=C12 |  | 90.6 | 50.5 | 29
Cc1ccccc1-n1c(Cn2ncc3c(N)ncnc32)nc2cccc(C)c2c1=O | 48.8 | 94.1 | 37 | 53.3
O=C(O)CNC(=O)c1c(O)c2ccccc2n(Cc2ccccc2)c1=O |  | 93.4 | 75.1 | 
CC(C)(C)c1cc(C=C(C#N)C#N)cc(Br)c1O |  | 93.3 | 37.3 | 34.7
CC[C@H]1C=CC=CC[C@@H](C)[C@H](O)[C@@](C)(O)C(=O)[C@@H](C)[C@H](O)[C@@H](C)C(=O)[C@@H](C)[C@H](O)[C@@H](C)C=CC(=O)O[C@@H]2[C@@H](C)[C@H](CC1)O[C@]1(CC[C@H](C)[C@H](C[C@@H](C)O)O1)[C@H]2C | 16.9 | 6.38 | 20.2 | 8.5
COc1ccc(C(=O)c2c(C)n(CCN3CCOCC3)c3cc(I)ccc23)cc1 |  | 85 | 35.4 | 
CC(=Cc1csc(C)n1)[C@@H]1C[C@H]2O[C@@H]2CCC[C@H](C)[C@@H](O)[C@@H](C)C(=O)C(C)(C)[C@@H](O)CC(=O)O1 |  | 16.1 | 36.4 | 12.9
CC(C)N[C@@H]1CCn2c(=O)[nH]c3cccc(c32)[C@@H]1O |  | 104 | 118 | 
CC(=O)O[C@@]12CO[C@H]1C[C@H](O)[C@@]1(C)C(=O)[C@H](O)C3=C(C)[C@@H](O)C[C@@](O)([C@@H](OC(=O)c4ccccc4)[C@@H]21)C3(C)C | 60.1 | 94.5 | 42.4 | 34.8
O=c1cccc2n1CC1CNC[C@H]2C1 |  | 90.9 | 53.7 | 52.1
Cc1c(C(=O)c2cccc3ccccc23)c2cccc3c2n1[C@H](CN1CCOCC1)CO3 |  | 47.9 | 48.7 | 13.4
CC(=CCCC1=CCC(C2=CC(=O)OC2O)OC1O)CCC1=C(C)CCCC1(C)C (stereo not given) |  | 44.2 | 72 | 36
COc1cc2cc(c1Cl)N(C)C(=O)C[C@H](OC(=O)C(C)C)[C@]1(C)O[C@H]1[C@H](C)[C@@H]1C[C@@](O)(NC(=O)O1)[C@H](OC)C=CC=C(C)C2 |  | 16.8 | 21.9 | 
N#C[C@H](O[C@@H]1O[C@H](CO[C@@H]2O[C@H](CO)[C@H](O)[C@H](O)[C@H]2O)[C@H](O)[C@H](O)[C@H]1O)c1ccccc1 |  | 17.6 | 37.7 | 60.6
C[C@]12Cc3cn[nH]c3C[C@@H]1CC[C@@H]1[C@H]2CC[C@@]2(C)[C@H]1CC[C@]2(C)O |  | 90 | 54.3 | 
C[C@]12CC[C@@H]3[C@@H](CCC4=CC(=O)CC[C@@H]43)[C@@H]1CC[C@@H]2OC(=O)CCc1ccccc1 |  | 83 | 56.3 | 90.8
CCNC(=O)C[C@@H]1N=C(c2ccc(Cl)cc2)c2cc(OC)ccc2-n2c(C)nnc21 |  | 106 | 99.1 | 
C1=C2CCCN[C@H]2[C@@H]2C[C@H]1[C@@H]1CCCCN1C2 |  | 84.7 | 69.3 | 94.5
c1cc2c(cc1[C@H]1OC[C@H]3[C@H]1CO[C@H]3c1ccc3c(c1)OCO3)OCO2 |  | 91.9 | 126 | 
CC[C@@H]1[C@@H](C)O[C@@](O)([C@@H](C)[C@H](O)[C@H](C)[C@H]2OC(=O)C=CC=C[C@@H](C)[C@@H]([C@@H](C)[C@@H](O)[C@H](C)[C@@]3(O)C[C@H](O[C@H]4C[C@H](O)[C@H](O)[C@H](C)O4)[C@H](CC)[C@@H](C)O3)OC(=O)C=CC=C[C@@H]2C)C[C@H]1O[C@H]1C[C@H](O)[C@H](O)[C@H](C)O1 | 49.6 | 6.07 | 25.8 | 47.6
c1ccc2c(CN3CCNCC3)cccc2c1 |  | 53.1 | 43.2 | 
CC(C)(O)C=CC(=O)[C@](C)(O)[C@H]1[C@H](O)C[C@]2(C)[C@@H]3CC=C4[C@@H](C=C(O)C(=O)C4(C)C)[C@]3(C)C(=O)C[C@@]12C | 5.63 | 7.06 | 21.6 | 7.62
O=c1[nH]c2ccc(Cl)cc2c(N[C@@H]2CN3CCC2CC3)c1-c1nc2ccccc2[nH]1 |  | 5.74 | 8.84 | 
C[C@@H]1CC[C@@]2(OC1)O[C@H]1C[C@H]3[C@@H]4CC=C5C[C@@H](O[C@@H]6O[C@H](CO)[C@@H](O[C@@H]7O[C@@H](C)[C@H](O)[C@@H](O)[C@@H]7O)[C@H](O)[C@@H]6O[C@@H]6O[C@@H](C)[C@H](O)[C@@H](O)[C@@H]6O)CC[C@]5(C)[C@@H]4CC[C@]3(C)[C@@H]1[C@H]2C |  | 52.8 | 61.5 | 28.8
C[C@](O)(COc1ccc(C#N)cc1)C(=O)Nc1ccc(C#N)c(C(F)(F)F)c1 |  | 92.3 | 20.8 | 9.27
COC1=CC(C)=C[C@@H](C)[C@@H](O)[C@@H](C)CC(C)=CC=C[C@H](OC)[C@H]([C@@H](C)[C@@H](O)[C@H](C)[C@@]2(O)C[C@@H](O)[C@H](C)[C@@H](C(C)C)O2)OC1=O |  | 6.47 | 13.8 | 
O=C(NCC1CCOCC1)c1cnc(Nc2ccc(Cl)cc2Cl)nc1C(F)(F)F |  | 102 | 52.2 | 49.9
